About 2,400 (100%) of roughly 2,400 compounds were called active.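 Rule for the calls: active = ratio percent of control, averaged over triplicates, above buffer control mean plus 5 SD (cut at about 64% in these data); inactive = the rest.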 So high a share suggests a set chosen from earlier hits. Only a sample is shown.
target: Potassium channel subfamily K member 3 (Homo sapiens) (UniProt O14649); assay: retest of human KCNK3 channel inhibitors, confirmation, CHO cells, FluxOR thallium flux, triplicate (AID 651638); details: FluxOR fluorescence, at 10 µM, stronger effect = higher value, 0% buffer, 100% carvedilol maximal block;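 note: ratio is the fluorescence rise from min to max over baseline after thallium stimulus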
Sequence (O14649 whole entry, looked up): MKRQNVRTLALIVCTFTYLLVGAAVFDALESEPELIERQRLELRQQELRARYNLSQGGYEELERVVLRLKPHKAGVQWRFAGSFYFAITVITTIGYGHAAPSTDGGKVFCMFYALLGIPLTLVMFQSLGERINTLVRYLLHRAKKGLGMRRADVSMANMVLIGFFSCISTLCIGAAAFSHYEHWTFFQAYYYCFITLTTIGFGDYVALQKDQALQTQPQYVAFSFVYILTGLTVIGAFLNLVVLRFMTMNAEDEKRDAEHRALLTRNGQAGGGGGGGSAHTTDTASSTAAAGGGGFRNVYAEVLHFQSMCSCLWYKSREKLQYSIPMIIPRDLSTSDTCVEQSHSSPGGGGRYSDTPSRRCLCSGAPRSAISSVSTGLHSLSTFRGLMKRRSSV

Ratio percent of control, active:
COc1ccc2c(c1)C(c1cccs1)=NNC(c1cccnc1)=N2 73.3%
Cc1cc(C)c(C#N)c(SCc2ccc3c(c2)OCO3)n1 137%
COCCNc1cc(-c2ccccc2)nc2cc(-c3cccc(F)c3)nn12 130%
CCOc1ccccc1Oc1cn[nH]c1-c1ccc(OC)cc1O 114%
Cc1ccc(NC(=S)N2CCCC(c3ccccc3)=N2)cc1 97.7%
Cc1cccc(N(Cc2ccccc2)C(=O)c2ccccc2F)c1 88.3%
COc1cc(C(=O)Nc2oc(-c3ccccc3)c(-c3ccccc3)c2C#N)cc(OC)c1OC 119%
CC(=O)N1CCCc2cc(S(=O)(=O)N3CCCC(C(=O)N4CCN(c5cccc(Cl)c5)CC4)C3)ccc21 (stereo not given) 119%
O=C(Nc1ccccc1)O/N=C1\CCCCC1c1ccc([N+](=O)[O-])cc1[N+](=O)[O-] (stereo not given) 118%
COc1ccc(Nc2ncnc3sc(-c4ccccc4)cc23)c(OC)c1 112%
Cc1cccc(C)c1N1CCN(S(=O)(=O)N2CCCCC2)CC1 122%
CSCc1cc(N(C)C)nc(SCc2ccc(Cl)cc2Cl)n1 115%
CCOc1ccc(C2c3[nH]c4ccccc4c3CCN2Cc2cccn2-c2ncccn2)cc1 (stereo not given) 117%
O=C(CNCCC1=CCCCC1)Nc1ccccc1N1CCCCCC1 113%
CC(Oc1cccc(NC(=O)c2cccs2)c1)C(=O)c1ccccc1 (stereo not given) 103%
O=C(CC1NCCc2ccccc21)Nc1cccc(Cl)c1 (stereo not given) 115%
C=CCN(N=Nc1cccc([N+](=O)[O-])c1)c1cccc([N+](=O)[O-])c1 109%
Cc1nc2ccccc2cc1OCc1ccc(F)cc1 134%
CC(C)c1cc(C(=O)N/N=C/c2ccoc2)c(O)c(C(C)C)c1 123%
CCN(CC)CCN(C(=O)c1cc(Cl)sc1Cl)c1nc2cc3c(cc2s1)OCO3 121%
CC(C)c1ccccc1OCC(O)CN(CC(O)COc1cccc2ccccc12)C(C)C (stereo not given) 119%
COC(=O)c1ccc(COC(=O)C2CCN(S(=O)(=O)c3c(Cl)cccc3Cl)CC2)o1 85.3%
COc1cccc(C(=O)NCCSc2ccc(Br)cc2)c1 92.3%
CC(C(=O)NCC1CCCCC1)N(C)Cc1cccc(Cl)c1 (stereo not given) 114%
CCc1cc(C(c2ccccc2OC)N2CCOCC2)c(NC(=O)c2ccccc2)s1 (stereo not given) 102%
CN(CCC(=O)Nc1cc(S(=O)(=O)N(C)C)ccc1Cl)CC(=O)Nc1ccc(F)cc1 118%
CC[n+]1cc(C)ccc1/C=C/c1ccc(N(C)C)cc1 143%
Cc1ccc(S(=O)(=O)NCc2cn3ccsc3n2)c(C)c1 64%
CCCC(=O)Nc1ccc(Cl)c(NC(=O)c2ccc(Br)o2)c1 92.7%
CSc1nnc2c(n1)OC(c1ccsc1)N(C(C)=O)c1ccccc1-2 (stereo not given) 106%
N/C(Cc1ccc([N+](=O)[O-])cc1)=N\OC(=O)COc1ccc2ccccc2c1 112%
FC(F)(F)c1cccc(-c2cc3ccccc3nc2N2CCCC2)c1 101%
CCCOc1ccc2c3c(c(=O)oc2c1OCCC)CCC3 111%
C=CCSc1nsc(NC(=O)Nc2cccc(C(C)=O)c2)n1 109%
COC(=O)C1=C(C)N(C(C)c2ccccc2)C(=O)/C1=C\c1ccco1 (stereo not given) 105%
CCCc1cc(C(=O)N2CCCC(CO)(CCCc3ccccc3)C2)n(C)n1 (stereo not given) 103%
N#Cc1cccc(NC(=O)COC(=O)c2ccccc2C(=O)c2ccc(Cl)c([N+](=O)[O-])c2)c1 135%
CCC(C)(C)n1nnnc1C(c1cccs1)N1CCN(c2nc3ccccc3s2)CC1 (stereo not given) 112%
Cc1cc(OCCCCOc2ccc(C#N)cc2)ccc1[N+](=O)[O-] 119%
Cc1cccc(C(=O)Nc2ccccc2N2CCN(c3ccc(F)cc3)CC2)c1 119%
O=C(Cn1cc(C(=O)c2cccs2)c2ccccc21)NCc1cccs1 116%
COc1ccc([N+](=O)[O-])cc1-c1nc2ccccc2nc1-c1ccccc1 127%
COc1cccc(CNc2nc(C(F)(F)F)nc3ccccc23)c1 125%
Cc1nc(N2CCOCC2)c2c(C)c(C(=O)Nc3ccc(C(F)(F)F)cc3)sc2n1 136%
COc1cccc(COc2ccc(N(C)S(=O)(=O)c3ccccc3)cc2)c1 132%
O=C(Nc1cccc(Cl)c1)Nc1ccccc1NS(=O)(=O)c1cccs1 138%
Oc1ccc(/C=N/Nc2nc(-c3ccccc3F)nc3ccccc23)c(O)c1 93.3%
S=C(Nc1cccc(Br)c1)N1CCn2cccc2C1c1cccnc1 (stereo not given) 79.7%
C=CCN(C(=O)c1cc(C)cc(C)c1)C1(C(=O)Nc2ccccc2)CCN(C(C)C)CC1 93%
COC(=O)c1cc(NC2c3ccccc3C(=O)N2c2ccc(Cl)cn2)cc(C(=O)OC)c1 (stereo not given) 115%
CCn1ncc(Br)c1C(=O)Nc1cc(C)ccc1F 87.3%
Cc1cc(C)c(S(=O)(=O)c2ccccc2)c(OC(=O)c2c(F)cccc2Cl)n1 78%
CCCCC(=O)Nc1ccccc1N1CCN(c2ccc(F)cc2)CC1 102%
FC(F)(F)c1cccc(NC(=S)Nc2cccc(Cl)c2)c1 127%
c1ccc2c(NC3C4CC5CC(C4)CC3C5)nc(N3CCOCC3)nc2c1 (stereo not given) 122%
COc1ccccc1C(c1nnnn1C(C)(C)C)N1CCN(Cc2ccccc2)CC1 (stereo not given) 109%
Cc1c(C(=O)N2CCCc3ccccc32)sc2nc(-c3ccccc3)cn12 102%
O=C(c1cc(-c2ccc(O)cc2)on1)N1CCCc2ccccc21 76.7%
Cc1ccc(NC(=O)c2cc([N+](=O)[O-])ccc2Cl)c(O)c1 119%
COc1cccc(CN(C)CC(O)COC(c2ccccc2)c2ccccc2C)c1 (stereo not given) 110%
COc1ccc(Cl)cc1NC(=O)C(C)N1CCc2ccccc21 (stereo not given) 96.3%
CCc1nc(SCC(=O)NNC(=O)c2ccc(C)cc2)c2ccccc2n1 78%
CCCCCCCCCCOC(=O)Cn1c(COc2cccc(OC)c2)[n+](C)c2ccccc21 119%
COc1ccc(CCNC(=O)c2ccccc2OCc2ccccc2)cc1 101%
COc1ccc(C(C)=O)cc1COc1ccc(Cl)c(C)c1 117%
Cc1cccc2c1-c1sc(C(=O)NCCCN3CCc4ccccc4C3)cc1CO2 90.3%
COc1ccc(C2Nc3ccccc3C(=O)N2Cc2ccccc2)cc1Cn1nnc2ccccc21 (stereo not given) 110%
CN1CCc2ccccc2C1Cc1ccccc1NC(=O)c1sc2ccccc2c1Cl (stereo not given) 114%
CC(=O)N(C1=C(Cl)C(=O)c2ccccc2C1=O)c1ccc(C(=O)O)cc1 136%
CSc1nccc(NC(=O)c2ccc(C(C)(C)C)cc2)n1 116%
O=C1c2ccccc2C2=Nc3ccccc3SC(c3ccccc3F)C12 (stereo not given) 128%
O=C(NCCc1c[nH]c2ccccc12)c1cccc(Br)c1 118%
COc1ccc(CC(=O)Nc2nc(-c3ccc(F)c(F)c3)cs2)cc1OC 134%
COc1ccccc1N1CCN(/N=C\C(Br)=C\c2ccccc2)CC1 89.7%
CC(NCc1cccs1)C(=O)Nc1cc(Cl)cc(Cl)c1 (stereo not given) 96.3%
O=C(N/N=C/c1sc(N2CCCCC2)nc1-c1cccs1)c1cccnc1 123%
Cc1nc(N2CCN(c3ccccn3)CC2)c2c(C)c(C(=O)Nc3ccc(F)c(Cl)c3)sc2n1 129%
FC(F)(F)c1cc(-c2ccco2)nc(NCc2ccc(Cl)cc2)n1 126%
Cc1cccc2cc(CN(Cc3nnnn3Cc3ccccc3)C3CCCC3)c(=O)[nH]c12 115%
Cc1nonc1C1CCCN1C(=O)c1cc(COc2cccc(C(F)(F)F)c2)on1 (stereo not given) 87.3%
Cc1nc(N2CCN(c3ccccn3)CC2)c2c(C)c(C(=O)Nc3ccc(F)cc3)sc2n1 125%
CC(Sc1nc2ccccc2c(=O)n1Cc1ccco1)C(=O)c1ccccc1 (stereo not given) 97%
COc1ccc(CN(C)C(=O)c2cc(-c3ccc(C)cc3C)nc3ccccc23)c(OC)c1OC 129%
CC(=O)c1ccccc1OCc1ccc(C(=O)c2ccccc2)cc1 121%
O=C(Oc1ccc(Br)cc1C(=S)N1CCOCC1)c1cccc([N+](=O)[O-])c1 103%
C=CCc1cc(S(=O)(=O)c2ccc(O)c(CC=C)c2)ccc1O 106%
O=C(NCCc1ccccc1)c1ccc2c(c1)N(Cc1ccccc1)CCS2 108%
CC(C)CCNC(=O)C(C)N(C(=O)Cn1nnc(-c2ccc(F)cc2)n1)C1CCCC1 (stereo not given) 74%
O=C(CSc1nc(Nc2ccccc2)nc(N2CCOCC2)n1)Nc1cc(Cl)ccc1O 127%
O=C(Nn1c(SCc2ccc([N+](=O)[O-])cc2)nc2ccccc2c1=O)c1ccc(F)cc1 139%
O=C(Nc1ccccc1N1CCCC1)c1ccc2ccccc2c1 134%
Clc1cccc(-c2nc(NCC3CCCO3)c3ccccc3n2)c1 (stereo not given) 130%
COc1ccc(-c2nc(CCNC(=O)c3ccc(Br)o3)cs2)cc1 84.7%
N#Cc1ccc(S(=O)(=O)NCC(=O)OCC(=O)NCCc2ccccc2)cc1 63%
COc1cccc(/C=N/Nc2cc(C)nc(-c3ccccc3O)n2)c1O 134%
CCc1ccc2nc3sc(C(=O)Nc4nnc(CC)s4)c(N)c3cc2c1 116%
COc1cc(Cl)c(S(=O)(=O)N2CCN(Cc3ccc4c(c3)OCO4)CC2)cc1Cl 107%
N#Cc1nc(Cc2cccc3ccccc23)oc1NCc1ccc2c(c1)OCO2 96%
CCCCCCCCCCCCN1C(=O)CSC1c1cccnc1 (stereo not given) 125%
CC(=O)Nc1cccc(OCC(=O)/C=C2\N(C)c3ccccc3C2(C)C)c1 124%
O=C(N/N=C/c1cccc(OCc2ccccc2)c1)c1ccc(Br)o1 116%
C=CCSc1nnc(N2C(=O)C(O)=C(C(=O)c3ccco3)C2c2ccc(F)cc2)s1 (stereo not given) 92%
Cc1cccc(NC(=O)c2sc3nc4c(c(-c5ccco5)c3c2N)CCC4)c1 115%
CSc1cccc(NC(=S)N(C(C)C)C(C)c2ccccn2)c1 (stereo not given) 98.3%
Cc1cc(NC(=O)Nc2ccc(Cl)cc2)n(-c2ccccc2)n1 100%
[O-][n+]1ccc(OCc2ccccc2)cc1 73%
Cc1ccc(NC(=O)COC(=O)CNC(=O)c2ccc(Cl)cc2Cl)cc1S(=O)(=O)N1CCOCC1 89%
c1ccc(C(c2ccccc2)N2CCN(Cc3nnnn3C3CCCCC3)CC2)cc1 118%
CS/C(=C\C(=O)c1ccco1)Nc1ccccc1Cl 95%
COc1cccc(NC(=S)N(CCc2c(C)[nH]c3ccccc23)Cc2ccco2)c1 113%
COc1cc(/C=C(\C#N)c2nc3ccccc3[nH]2)ccc1O 125%
COc1ccc(S(=O)(=O)NCCCCOc2ccc(Cl)cc2)cc1 123%
O=C(Nc1cccc(S(=O)(=O)Nc2ccc(Cl)cc2)c1)c1ccc2c(c1)OCCO2 105%
COc1ccccc1NC(=O)CSc1nc2sc(C)c(C)c2c(=O)n1Cc1ccco1 108%
Cc1cccc(-c2nc3ccc(C(=O)NCCN4CCN(C)CC4)cc3nc2-c2cccc(C)c2)c1 106%
